IL-1B inflam inh – qHTS for Inhibitors of Inflammasome Signaling: IL-1-beta AlphaLISA Primary Screen; THP-1 LPS/ATP IL-1B secretion, AlphaLISA, 16 h; stronger effect = lower value; activity change, % at 57.5 µM; 360,000 compounds, 4.7% hits; in the data active = activity change below about -50%; inconclusive = mostly about -30% to -49%
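THP-1 cells pretreated 1 hr with compounds (up to 57.5 uM final), then stimulated with LPS (250 ng/mL final) plus ATP (1.25 mM final); secreted IL-1B measured by AlphaLISA after 16 hr, decreased signal indicating inhibition.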
HT1080-NT tox – qHTS for induction of synthetic lethality in tumor cells producing 2HG: qHTS for the HT-1080-NT fibrosarcoma cell line. HT-1080-NT fibrosarcoma viability, CellTiter-Glo ATP luminescence, 48 h. Potency, µM (highest dose often 46.1 µM), for inactives: top-dose activity, negative = less viability, actives largely listed as cytotoxic. 360,000 compounds, 1.6% hits;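 note: NT is the 2HG producing partner of a matched IDH1 knockdown line; potency is the fitted concentration of half-maximal effect; 0% = DMSO-treated cells and -100% = media-only wells without cells; nearly all actives have a fitted effect of over 55% in size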
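750 cells/well, RPMI + 5% FBS; 2 h settle, compound pin-transfer, 48 h at 37 degrees C. CellTiter-Glo 10 min RT, luminescence. Normalized to DMSO and media-only wells.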
12-LOX inh – Primary qHTS assay for inhibitors of human arachidonate 12S-lipoxygenase (ALOX12): Round 2 | AID 1671190, 2021 | 580,000 compounds, 1.1% hits | purified 12hLO, xylenol orange hydroperoxide absorbance | Potency, µM (highest dose often 108 µM), for inactives: top-dose activity change, negative = inhibition, usual class: inhibitors; note: potency is the fitted concentration of half-maximal effect
Target sequence (P18054 whole entry, looked up): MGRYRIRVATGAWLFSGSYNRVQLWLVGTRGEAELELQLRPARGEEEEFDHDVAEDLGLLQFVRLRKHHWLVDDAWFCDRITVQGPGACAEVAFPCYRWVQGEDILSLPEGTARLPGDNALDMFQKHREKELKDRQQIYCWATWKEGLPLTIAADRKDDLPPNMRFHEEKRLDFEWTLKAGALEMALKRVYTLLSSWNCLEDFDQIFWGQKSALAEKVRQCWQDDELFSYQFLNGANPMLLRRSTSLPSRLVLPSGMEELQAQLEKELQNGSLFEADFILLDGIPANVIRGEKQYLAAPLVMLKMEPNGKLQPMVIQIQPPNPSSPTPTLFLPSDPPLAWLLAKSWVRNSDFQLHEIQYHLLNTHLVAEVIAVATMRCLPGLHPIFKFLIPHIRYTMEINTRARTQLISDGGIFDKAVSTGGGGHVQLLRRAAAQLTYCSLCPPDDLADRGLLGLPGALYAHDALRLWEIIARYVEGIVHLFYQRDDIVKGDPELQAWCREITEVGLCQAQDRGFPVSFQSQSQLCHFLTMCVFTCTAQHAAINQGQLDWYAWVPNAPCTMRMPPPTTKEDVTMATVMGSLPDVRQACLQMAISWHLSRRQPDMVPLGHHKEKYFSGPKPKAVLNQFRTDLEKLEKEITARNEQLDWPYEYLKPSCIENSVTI
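Hydroperoxide product was detected by ferrous iron/xylenol orange as the 573 to 405 nm absorbance ratio. Arachidonic acid at 40 uM (final) was turned over for 30 min at room temperature by 150 nM human 12hLO, pH 7.0 Hepes buffer, after 15 min compound preincubation.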
TDP1 cell CPT – qHTS for Inhibitors of human tyrosyl-DNA phosphodiesterase 1 (TDP1): qHTS in cells in presence of CPT; chicken DT40 Tdp1-/-;hTDP1 cells + 20 nM CPT, ATP luminescence, 48 h; Potency, µM (doses to about 46.2 µM), for inactives: at the top dose activity change, negative = growth inhibition, actives largely listed as inhibitors; 420,000 compounds, 12% hits; AID 686979, 2013; note: potency is the fitted concentration of half-maximal effect; nearly all actives have a fitted effect of over 55% in size
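Chicken DT40 Tdp1-/- cells stably complemented with human TDP1 were seeded at 400 cells/well in medium containing 20 nM camptothecin, exposed to pin-transferred compounds, and grown at 37 °C for at least 48 hr. Viability was read as ATP luminescence.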
HT1080 IDH1KD tx – qHTS for induction of synthetic lethality in tumor cells producing 2HG: qHTS for the HT-1080-IDH1KD cell line; Potency, µM (doses to about 46.1 µM), for inactives: at the highest dose activity, negative = toxicity, actives largely listed as cytotoxic; HT-1080 IDH1 knockdown viability, ATP luminescence, 48 h; 360,000 compounds, 2% hits;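 note: potency is the fitted concentration of half-maximal effect; 0% = DMSO wells and -100% = cell-free medium wells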
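Viability of IDH1-knockdown HT-1080 fibrosarcoma cells was assessed by CellTiter-Glo after 48 h at 37 °C with titrated compound; concentration-effect curves were classified by fit quality and response size.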
TDP1 cell noCPT – qHTS for Inhibitors of human tyrosyl-DNA phosphodiesterase 1 (TDP1): qHTS in cells in absence of CPT; DT40 Tdp1-/- hTDP1 cells, no CPT, ATP luminescence, 48 h; Potency, µM (doses to about 46.2 µM), for the others: at the highest dose activity change, negative = growth inhibition, hits mostly inhibitors; 420,000 compounds, 15% hits; note: potency is the fitted concentration of half-maximal effect; nearly all actives have a fitted effect of over 55% in size
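Chicken DT40 Tdp1-/- cells complemented with human TDP1, screened without camptothecin (DMSO vehicle only), 400 cells/well. Compounds pin-transferred, cells incubated at 37 °C for at least 48 hr. Growth read as ATP-dependent luminescence (CellTiter-Glo, 30 min at RT).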
The depositor's hits bear a star; u = inconclusive; x = no result shown; [ ] = remark or other dose. This is one part of a sample in which hits are shown more often than they occur. Unless noted, calls come from the whole dose curve; as a rule, active = well fitted curve in the direction sought with a large enough effect; inconclusive = small, poorly fitted or top-dose-only effect, or another doubt; inactive = no such curve, though single readings can be large; an effect the other way counts as inactive or inconclusive. Unless noted, % is set by controls: 0 for no effect and ±100 for the full control effect.

SMILES | IL-1B inflam inh | HT1080-NT tox | 12-LOX inh | TDP1 cell CPT | HT1080 IDH1KD tx | TDP1 cell noCPT
Cc1ccc2nc(/C(C#N)=C/c3ccc(-c4ccccc4C(=O)O)o3)[nH]c2c1 | -7.5 | -0.5% | u | -2.2% | 24.3% | 3.6%
COc1cc(C)c(C)cc1S(=O)(=O)N1CCN(c2c(C)cccc2C)CC1 | x | x | -16.6% | x | x | x
O=S1(=O)CCN2C(c3cccc(Br)c3)=CSC2=N1 | x | x | 22.4µM* | x | x | x
CCn1c(-n2nc(C)cc2C)nc2c1c(=O)n(Cc1c(F)cccc1Cl)c(=O)n2C | x | x | 6.4% | x | x | x
O=C(NC1CC1)c1cccc(NC(=O)c2cnn(-c3ccccc3)n2)c1 | 7.5 | 2.7% | 24.7% | 23.1µM* | 6.8% | 16.4µM*
O=C(Nc1ccccc1Sc1ccccc1)c1cnn2c1NC(=C1CC1)C=C2C(F)F | x | x | x | 15.8µM* | x | u
CCOC(=O)c1ccc(-n2c(=O)[nH]c3ccccc3c2=O)cc1 | -60.4* | 20.1% | 99.2%[57.4 µM] | -14.2% | 11.2% | -13.9%
COc1ccccc1NC(=O)c1c(NC(=O)c2cccs2)sc2c1CCC(C(C)(C)C)C2 (centres undefined) | x | x | -4.1% | -6.0% | x | -3.5%
CCc1ccc(OCC(=O)NC(NC(=S)Nc2ccccc2OC)C(Cl)(Cl)Cl)cc1 (centres undefined) | -14.6 | -9.5% | -12.7% | u | -14.3% | u
NC(=O)[C@H](Cc1ccc(O)cc1)NC(=O)[C@@]1(O)C[C@@H](O)[C@H](O)[C@@H](NC(=O)CC2(CC(=O)O)CCCC2)C1 | x | x | 8.7% | x | x | x
CCOC(=O)c1c(CN2CCN(CC#N)CC2)n(C)c2cc(Br)c(OC)cc12 | -62.9* | u | 0.0% | u | 20.6µM* | u
Cc1ccc(S(=O)(=O)NCCC(=O)N2CCN(S(=O)(=O)c3ccccc3)CC2)cc1C | -12.7 | 0.6% | 26.6% | u | -2.2% | -29.8%
O=C(N/N=C/c1ccc(O)c(O)c1)c1cccc(S(=O)(=O)N2CCCC2)c1 | 5.9 | 0.7% | u | -23.7% | -16.7% | u
COc1ccc(-c2ccc(C(=O)NCc3ccccc3)c3occc23)c(C)c1 | u | u | u | 23.1µM* | u | u
CCCCS(=O)(=O)c1oc(-c2ccc(F)cc2)nc1S(=O)(=O)c1ccc(C)cc1 | x | x | 3.1% | 1.03µM* | x | 0.581µM*
O=C(c1ccccn1)N1N=C2/C(=C/c3ccccc3)CCCC2C1c1ccccc1 (centres undefined) | 1.4 | -3.0% | 1.1% | u | -14.4% | u
O=C(Nc1cc(S(=O)(=O)Nc2ccc(Cl)cc2)ccc1O)c1ccc(S(=O)(=O)N2CCCCCC2)cc1 | -0.5 | -28.9% | 18.0% | u | u | 20.6µM*
CN1CCN(CC(O)(c2ccc(Cl)cc2)c2ccc(Cl)cc2)CC1 | -85.3* | 18.4µM* | u | u | 20.6µM* | 20.6µM*
O=C(Nc1ccccc1)c1cc(C2CCCCN2C(=O)CCc2ccccc2)on1 (centres undefined) | 9.4 | -1.2% | 3.8% | u | -2.9% | -25.8%
CN(CC(=O)Nc1ccccc1Cl)CC(=O)N1CCC(Cc2ccccc2)CC1 | x | x | -8.0% | x | x | x
OC[C@@H]1[C@@H](c2ccccc2)C(c2cccc(Cl)c2)=NN1c1ccccc1 | u | 11.6µM* | u | 20.6µM* | u | 20.6µM*
CC(Oc1cccc(C(C)C)c1)C(N)=O (centres undefined) | x | x | -3.2% | x | x | x
O=[N+]([O-])c1ccc(C2Nc3cccc4cccc(c34)N2)cc1 | -0.7 | 1.9% | 39.8µM* | -16.5% | 2.9% | -23.0%
N#Cc1nc(-c2ccc(S(=O)(=O)N3CCCC3)cc2)oc1NCCc1ccccc1 | x | x | -30.6% | x | x | x
CN(C)S(=O)(=O)c1cc(NC(=O)CSc2ncc(C(F)(F)F)cc2Cl)ccc1Cl | -81.6* | u | 10.1% | 14.6µM* | u | 16.4µM*
SMILES | IL-1B inflam inh | HT1080-NT tox | 12-LOX inh | TDP1 cell CPT | HT1080 IDH1KD tx | TDP1 cell noCPT
CCN(CC)CCNC(=O)c1cc2c(=O)n(CC)c3ccccc3c2s1 | -55.7* | -20.3% | -5.0% | u | -15.2% | 18.4µM*
CC(=O)Nc1sc(C)c(C)c1C#N | x | x | -19.5% | x | x | x
COc1cc(CN(C2CCCCC2C)S(=O)(=O)c2ccc(S(=O)(=O)NC3CC3)cc2)cc(OC)c1OC (centres undefined) | 19.1 | -4.9% | -1.6% | u | -5.1% | u
Cc1cc(C)c([N+](=O)[O-])cc1-c1ccc(/C=N/c2c(-c3ccco3)nc3ccccn23)o1 | -15.2 | -24.2% | u | 14.6µM* | -26.2% | 14.6µM*
CC(C)CCCNC(=O)NC(C)c1ccc(C#N)cc1 (centres undefined) | x | x | -18.5% | x | x | x
COc1ccc2c(c1)OC[C@H]1[C@@H]2N2C(=O)[C@@H](C)NC(=O)[C@@]2(C)[C@H]1c1ccccc1 | 16.8 | 4.5% | u | 8.3% | 1.1% | -16.1%
O=C(CSc1nc2ccccc2o1)Nc1ccc2ccccc2c1 | x | x | -2.5% | x | x | x
CC[n+]1ccccc1/C=C/c1ccc(N(C)C)cc1 | -57.2* | u | u | 1.03µM* | 18.4µM* | 0.461µM*
Nc1c2c(nc3sc4c(c13)CCCC4)-c1ccccc1CC2 | -88.4* | u | 53.3% | -20.0% | 18.4µM* | u
CCCn1c2ccccc2c2cnn(CC(=O)NCc3ccccc3Cl)c(=O)c21 | x | x | -21.7% | u | x | u
COc1cc(/C=C(\C#N)C(=O)NC2CCCCC2C)ccc1OS(=O)(=O)c1ccc(C)cc1 (centres undefined) | -102.8* | u | -0.6% | u | u | 16.4µM*
CCC(C)n1c(C(C)NC(=O)OCc2ccccc2)nc2cccnc21 (centres undefined) | x | x | 28.8% | x | x | x
CCN(CC)CCn1c(NCc2nc3ccccc3n2Cc2ccccc2)nc2ccccc21 | -58.6* | u | 16.7% | u | 11.2µM* | u
Cc1ccc2[nH]c(=O)c(CN(CCO)Cc3nnnn3Cc3ccco3)cc2c1 | x | x | x | -28.6% | x | u
COc1ccc(N=Cc2cc3c(cc2O)OC(N)=C(C#N)C3c2ccccc2)cc1 (centres undefined) | -8.7 | u | -29.8% | u | u | 20.6µM*
Cc1ccc(C(CNC(=O)Nc2ccc(Cl)cc2)N2CCN(C)CC2)cc1 (centres undefined) | u | u | 7.4% | u | u | u
Fc1ccc(C2=NN(c3cccc(C(F)(F)F)c3)C(c3ccc(F)cc3)C2)cc1 (centres undefined) | x | x | -16.5% | x | x | x
O=C(/C=C/c1ccc(Cl)cc1)NC(=S)Nc1ccc(N2CCOCC2)c(Cl)c1 | 8.5 | u | -20.6% | 11.6µM* | u | 11.6µM*

Assay outcomes: PubChem BioAssay, National Center for Advancing Translational Sciences (NCATS)
